Laboratory results from PubChem BioAssay (NCI).
This is part of a sample that, as a whole, favours compounds with a hit. Of some 83,000 tested, about 20% had one in any assay.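 Assay: single dose, 48 h. Readout: percent growth (0 = no net growth; negative = cell death). Active: <10.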 Unmarked numbers belong to inactive results. Calls of active or inactive are those of the source.

Columns and labels:
Assay in all cases: NCI-60 one-dose screen, 48 h (100 = growth as untreated, 0 = no growth, -100 = all killed)
Details in all cases: 10 µM unless noted
OVCAR-8 ovarian = test system: OVCAR-8 ovarian
OVCAR-5 ovarian = test system: OVCAR-5 ovarian
OVCAR-4 ovarian = test system: OVCAR-4 ovarian
SK-OV-3 ovarian = test system: SK-OV-3 ovarian
OVCAR-3 ovarian = test system: OVCAR-3 ovarian
HS 578T breast = test system: HS 578T breast
NCI/ADR-RES ovarian = test system: NCI/ADR-RES ovarian
T-47D breast = test system: T-47D breast
IGROV1 ovarian = test system: IGROV1 ovarian

Row | Structure (SMILES) | growth (OVCAR-8 ovarian) | growth (OVCAR-5 ovarian) | growth (OVCAR-4 ovarian) [%] | growth (SK-OV-3 ovarian) | growth (OVCAR-3 ovarian) | growth (HS 578T breast) | growth (NCI/ADR-RES ovarian) | growth (T-47D breast) | growth (IGROV1 ovarian) [%]
1 | O=c1[nH]c(=O)n(C2CC(O)C(CO)O2)cc1C(F)(F)F (configuration not stated) | 48.5% | 54.5% | 78.1 | 74.3% | 69.7% | 70.8% | -56.9% (active) | 52.8% | 
2 | COc1ccc2c(c1)C(=O)/C(=C/c1cccc(OCC(=O)c3ccccc3)c1)CC2 | 78.6% | 102% | 81.5 | 120% | 89.2% | 98.6% | 80.7% | 70.6% | 
3 | Cc1ccccc1NC(=O)c1cc2ccccc2cc1O | 60% | 77.9% | 56.1 | 61.1% | -10.2% (active) |  | 27.8% | 49.9% | 30.2
4 | ClC1=C(Cl)C(Cl)=C(Cl)C1=C/C=C/c1ccccc1 | -41.7% (active) | -77.9% (active) | 14.7 | -22% (active) | -88.7% (active) | -5.58% (active) | -0.902% (active) | -4.63% (active) | 
5 | CCOC(=O)c1cc(-c2cccnc2)nc2c(Cl)cc(Cl)cc12 | 104% | 92% | 89.9 | 91.2% | 80% | 95% | 94% | 85.3% | 
6 | Cc1ccc(C(O)C2=CC(=O)c3ccccc3C2=O)cc1 (configuration not stated) | 91.3% | 95.4% |  | 105% | 93.3% | 104% | 96.4% | 76.5% | 89.6
7 | O=C(OCCBr)c1ccc(Cl)c([N+](=O)[O-])c1 | 102% | 108% |  | 79.4% | -21.3% (active) | -29.9% (active) | 113% | -57.2% (active) | 102
8 | Cc1nn(-c2ccc(Cl)cc2)c2nc3c(nc12)C(=O)C(=O)c1ccccc1-3 |  | 95.9% | 48.4 | 93.8% | 2.92% (active) | 61.3% | 76.5% | 67.6% | 59.1
9 | c1ccc2cc(C[n+]3ccn(CCCCCCCn4cc[n+](Cc5ccc6ccccc6c5)c4)c3)ccc2c1 |  | 48.2% | 37.3 | 36.1% | 44.4% | 61.5% | 99.7% | 23.4% | 27.5
10 | c1ccc(Nc2nnc(-c3cc(-c4cccnc4)n(-c4ccccc4)n3)s2)cc1 | 59.9% | 105% |  | 109% | 106% | 119% | 62.4% | 51.3% | 108
11 | COC(=O)[C@]1(CCSC)N[C@H](c2cn(-c3ccccc3)nc2C)[C@@H]2C(=O)N(c3ccc(C)cc3)C(=O)[C@@H]21 |  | 94.6% | 112 | 98.5% | 114% | 103% | 93.4% | 101% | 115
12 | Cc1nn(-c2ccc(Br)cc2)c2nc3c(nc12)C(=O)C(=O)c1ccccc1-3 |  | 100% | 88.3 | 93.6% | 101% | 105% |  | 91.2% | 81.9
13 | O=C1Cc2cc(CCn3cncn3)c(Cl)cc2N1 |  | 87.4% | 86.8 | 79.3% | 71.7% | 28.6% |  | 99.1% | 84.7
14 | COC(=O)[C@]1(C(C)C)N[C@H](c2cn(-c3ccccc3)nc2-c2ccccc2)[C@@H]2C(=O)N(c3ccc(Cl)cc3)C(=O)[C@@H]21 |  | 101% | 117 | 92.7% | 89.1% | 117% | 90.3% | 93.6% | 103
15 | Cc1c(C(N)=O)sc2c1c(=O)n(Cc1ccccc1)c1nnc(S(=O)(=O)CC(=O)Nc3ccc(Cl)cc3)n21 |  | 82.7% |  | 18.7% | 5.69% (active) | 17.8% | 108% | 21.8% | 40
